Experimental data as given in the supplement of paper PMC11732987, “Enantioselective OTUD7B fragment discovery through chemoproteomics screening and high-throughput optimisation” (Communications Chemistry, 2025).

What was measured:
Experiment in all cases: log2 ratio of Biotin-Ahx-Ub-VS probe labelling (fragment/DMSO); higher = less target engagement (more negative = stronger competition), active = hit call of the paper (q ≤ 0.05, log2 ratio ≤ -1)
Details in all cases: compound concentration: 200 uM; treatment time: 3 h
[1] = molecular target: T1, USP42 (UniProt Q9H9J4)
T1 sequence (whole entry): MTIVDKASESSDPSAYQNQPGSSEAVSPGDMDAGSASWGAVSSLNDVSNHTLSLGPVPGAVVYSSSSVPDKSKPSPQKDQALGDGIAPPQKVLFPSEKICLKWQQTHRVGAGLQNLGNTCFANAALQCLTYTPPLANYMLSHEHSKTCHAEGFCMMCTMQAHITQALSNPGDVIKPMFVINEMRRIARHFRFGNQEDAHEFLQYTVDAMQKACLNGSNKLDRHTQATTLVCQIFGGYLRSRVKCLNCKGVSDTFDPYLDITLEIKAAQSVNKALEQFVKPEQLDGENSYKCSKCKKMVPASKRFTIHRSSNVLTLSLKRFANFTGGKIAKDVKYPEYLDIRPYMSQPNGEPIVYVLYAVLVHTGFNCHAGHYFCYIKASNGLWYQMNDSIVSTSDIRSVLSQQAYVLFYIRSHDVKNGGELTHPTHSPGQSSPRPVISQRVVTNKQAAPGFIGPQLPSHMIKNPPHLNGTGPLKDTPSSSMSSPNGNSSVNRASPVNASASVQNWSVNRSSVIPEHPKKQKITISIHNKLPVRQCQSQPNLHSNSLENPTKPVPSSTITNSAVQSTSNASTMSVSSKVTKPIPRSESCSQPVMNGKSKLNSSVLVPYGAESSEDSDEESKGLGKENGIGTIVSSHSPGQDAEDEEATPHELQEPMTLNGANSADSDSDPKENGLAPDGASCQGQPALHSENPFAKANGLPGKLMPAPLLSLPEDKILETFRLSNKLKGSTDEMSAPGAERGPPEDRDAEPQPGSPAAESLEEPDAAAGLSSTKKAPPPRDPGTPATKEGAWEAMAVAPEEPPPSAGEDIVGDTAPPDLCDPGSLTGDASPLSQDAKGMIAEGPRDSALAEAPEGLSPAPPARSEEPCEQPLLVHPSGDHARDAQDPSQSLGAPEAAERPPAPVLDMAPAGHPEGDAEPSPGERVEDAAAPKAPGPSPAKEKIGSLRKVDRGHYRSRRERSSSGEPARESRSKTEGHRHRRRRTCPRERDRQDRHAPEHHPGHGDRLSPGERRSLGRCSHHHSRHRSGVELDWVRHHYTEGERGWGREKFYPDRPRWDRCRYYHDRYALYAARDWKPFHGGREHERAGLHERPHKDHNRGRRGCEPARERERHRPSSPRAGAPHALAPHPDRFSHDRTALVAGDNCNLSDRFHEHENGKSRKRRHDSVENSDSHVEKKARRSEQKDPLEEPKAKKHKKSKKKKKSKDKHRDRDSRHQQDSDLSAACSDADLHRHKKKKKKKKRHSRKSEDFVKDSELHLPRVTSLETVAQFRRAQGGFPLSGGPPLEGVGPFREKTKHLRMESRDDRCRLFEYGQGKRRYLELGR
Method in brief: (§1)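 Each value is an average log2 ratio of fragment to vehicle, tested by unpaired t-test. The underlying Spectronaut label-free quantities were global-median-normalised, and only proteins with ≥2 unique peptides were included. Triplicate HEK293T lysate samples (495 µg) were exposed to fragment at 200 µM or vehicle for 3 h, then to Biotin-Ahx-Ub-VS at 0.5 µM final for 1 h, before NeutrAvidin enrichment of labelled DUBs, LysC and trypsin digestion, and diaPASEF LC-MS/MS.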

[2] = molecular target: USP46 (UniProt P62068)
Method in brief: as §1

[3] = molecular target: T2, USP47 (UniProt Q96K76)
T2 sequence (whole entry): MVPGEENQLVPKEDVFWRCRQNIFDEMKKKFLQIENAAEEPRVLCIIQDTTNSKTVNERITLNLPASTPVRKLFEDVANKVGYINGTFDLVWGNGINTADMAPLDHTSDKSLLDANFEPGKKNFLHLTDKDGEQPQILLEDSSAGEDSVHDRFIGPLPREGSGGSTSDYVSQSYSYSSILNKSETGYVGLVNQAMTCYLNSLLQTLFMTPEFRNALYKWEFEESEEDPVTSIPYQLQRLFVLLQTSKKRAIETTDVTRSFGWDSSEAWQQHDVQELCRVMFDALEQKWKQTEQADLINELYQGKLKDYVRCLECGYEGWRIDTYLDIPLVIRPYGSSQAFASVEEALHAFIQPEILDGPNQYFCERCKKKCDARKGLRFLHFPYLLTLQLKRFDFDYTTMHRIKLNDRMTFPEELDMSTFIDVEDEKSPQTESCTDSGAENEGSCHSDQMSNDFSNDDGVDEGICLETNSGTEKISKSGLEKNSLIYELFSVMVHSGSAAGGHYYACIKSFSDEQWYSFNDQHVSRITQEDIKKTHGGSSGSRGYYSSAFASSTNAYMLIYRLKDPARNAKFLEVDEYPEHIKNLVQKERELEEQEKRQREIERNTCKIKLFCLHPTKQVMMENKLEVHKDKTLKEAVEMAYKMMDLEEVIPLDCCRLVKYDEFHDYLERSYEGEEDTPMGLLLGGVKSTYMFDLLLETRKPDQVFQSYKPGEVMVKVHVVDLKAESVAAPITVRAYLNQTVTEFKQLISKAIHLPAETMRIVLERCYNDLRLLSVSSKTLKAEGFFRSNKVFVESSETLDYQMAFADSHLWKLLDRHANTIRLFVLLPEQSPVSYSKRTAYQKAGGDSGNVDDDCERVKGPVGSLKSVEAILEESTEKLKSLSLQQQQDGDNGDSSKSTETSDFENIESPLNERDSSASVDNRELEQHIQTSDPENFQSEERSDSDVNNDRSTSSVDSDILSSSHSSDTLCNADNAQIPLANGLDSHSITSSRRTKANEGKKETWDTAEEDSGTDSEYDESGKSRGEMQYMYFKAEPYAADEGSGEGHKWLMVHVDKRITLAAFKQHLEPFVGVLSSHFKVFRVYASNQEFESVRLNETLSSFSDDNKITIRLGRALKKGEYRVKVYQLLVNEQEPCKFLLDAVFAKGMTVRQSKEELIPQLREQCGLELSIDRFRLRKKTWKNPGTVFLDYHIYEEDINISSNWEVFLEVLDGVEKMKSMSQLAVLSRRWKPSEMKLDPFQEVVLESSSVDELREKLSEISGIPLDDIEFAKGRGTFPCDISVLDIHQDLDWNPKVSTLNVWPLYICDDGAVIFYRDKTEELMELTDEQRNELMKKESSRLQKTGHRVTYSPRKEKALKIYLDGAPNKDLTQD
Method in brief: as §1

[4] = molecular target: T3, USP48 (UniProt Q86UV5)
T3 sequence (whole entry): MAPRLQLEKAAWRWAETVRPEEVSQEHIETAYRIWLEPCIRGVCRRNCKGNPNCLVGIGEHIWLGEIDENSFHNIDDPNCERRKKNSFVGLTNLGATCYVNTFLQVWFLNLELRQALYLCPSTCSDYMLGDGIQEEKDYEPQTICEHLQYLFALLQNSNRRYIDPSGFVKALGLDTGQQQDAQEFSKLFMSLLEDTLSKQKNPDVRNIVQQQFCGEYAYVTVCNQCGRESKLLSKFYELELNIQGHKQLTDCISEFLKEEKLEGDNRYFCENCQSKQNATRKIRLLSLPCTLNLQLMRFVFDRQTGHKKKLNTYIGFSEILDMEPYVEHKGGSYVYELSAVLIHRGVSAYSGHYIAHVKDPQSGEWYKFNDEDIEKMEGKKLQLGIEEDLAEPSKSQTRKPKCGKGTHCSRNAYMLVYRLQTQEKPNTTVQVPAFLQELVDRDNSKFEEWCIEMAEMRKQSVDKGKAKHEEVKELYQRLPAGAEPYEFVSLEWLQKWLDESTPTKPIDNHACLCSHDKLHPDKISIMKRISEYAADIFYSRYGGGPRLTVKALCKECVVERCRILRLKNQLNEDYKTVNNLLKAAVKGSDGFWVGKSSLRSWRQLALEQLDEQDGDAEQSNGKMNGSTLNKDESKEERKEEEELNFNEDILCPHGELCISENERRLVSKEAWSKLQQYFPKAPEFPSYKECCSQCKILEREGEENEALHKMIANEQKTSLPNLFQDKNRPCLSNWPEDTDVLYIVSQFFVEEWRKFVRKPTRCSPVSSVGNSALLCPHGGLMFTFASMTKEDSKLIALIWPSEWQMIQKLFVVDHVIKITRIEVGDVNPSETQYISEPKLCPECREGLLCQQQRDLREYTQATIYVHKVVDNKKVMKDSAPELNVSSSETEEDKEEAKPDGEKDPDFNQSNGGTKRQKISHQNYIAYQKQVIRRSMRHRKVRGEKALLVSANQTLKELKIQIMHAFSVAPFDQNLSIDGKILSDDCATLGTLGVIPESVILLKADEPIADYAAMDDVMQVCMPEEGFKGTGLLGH
Method in brief: as §1

[5] = molecular target: T4, USP5 (UniProt P45974)
T4 sequence (whole entry): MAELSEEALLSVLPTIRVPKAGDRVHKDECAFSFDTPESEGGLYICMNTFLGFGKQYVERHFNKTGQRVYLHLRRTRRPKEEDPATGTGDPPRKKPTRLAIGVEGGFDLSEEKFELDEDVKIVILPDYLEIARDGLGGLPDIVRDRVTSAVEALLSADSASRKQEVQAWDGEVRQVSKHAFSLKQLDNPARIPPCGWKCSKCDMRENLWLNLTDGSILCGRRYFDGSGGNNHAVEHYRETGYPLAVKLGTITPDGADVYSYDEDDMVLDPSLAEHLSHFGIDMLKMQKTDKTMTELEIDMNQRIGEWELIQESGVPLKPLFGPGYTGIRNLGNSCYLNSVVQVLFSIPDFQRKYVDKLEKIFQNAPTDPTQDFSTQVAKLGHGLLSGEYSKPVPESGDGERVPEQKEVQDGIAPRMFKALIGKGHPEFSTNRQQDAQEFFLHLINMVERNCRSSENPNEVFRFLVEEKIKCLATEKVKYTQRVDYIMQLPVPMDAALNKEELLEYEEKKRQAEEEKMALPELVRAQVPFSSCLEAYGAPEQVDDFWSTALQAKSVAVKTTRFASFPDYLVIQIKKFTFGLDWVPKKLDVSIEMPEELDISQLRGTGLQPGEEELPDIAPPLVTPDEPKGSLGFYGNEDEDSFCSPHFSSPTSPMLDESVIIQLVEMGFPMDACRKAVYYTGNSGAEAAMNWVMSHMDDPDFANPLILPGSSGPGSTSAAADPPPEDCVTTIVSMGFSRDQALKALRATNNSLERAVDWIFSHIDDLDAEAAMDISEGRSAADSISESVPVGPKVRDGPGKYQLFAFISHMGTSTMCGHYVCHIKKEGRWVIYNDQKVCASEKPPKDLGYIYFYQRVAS
Method in brief: as §1

[6] = molecular target: USP54 (UniProt Q70EL1)
Method in brief: as §1

[7] = molecular target: USP7 (UniProt Q93009)
Method in brief: as §1

[8] = molecular target: T5, USP8 (UniProt P40818)
T5 sequence (whole entry): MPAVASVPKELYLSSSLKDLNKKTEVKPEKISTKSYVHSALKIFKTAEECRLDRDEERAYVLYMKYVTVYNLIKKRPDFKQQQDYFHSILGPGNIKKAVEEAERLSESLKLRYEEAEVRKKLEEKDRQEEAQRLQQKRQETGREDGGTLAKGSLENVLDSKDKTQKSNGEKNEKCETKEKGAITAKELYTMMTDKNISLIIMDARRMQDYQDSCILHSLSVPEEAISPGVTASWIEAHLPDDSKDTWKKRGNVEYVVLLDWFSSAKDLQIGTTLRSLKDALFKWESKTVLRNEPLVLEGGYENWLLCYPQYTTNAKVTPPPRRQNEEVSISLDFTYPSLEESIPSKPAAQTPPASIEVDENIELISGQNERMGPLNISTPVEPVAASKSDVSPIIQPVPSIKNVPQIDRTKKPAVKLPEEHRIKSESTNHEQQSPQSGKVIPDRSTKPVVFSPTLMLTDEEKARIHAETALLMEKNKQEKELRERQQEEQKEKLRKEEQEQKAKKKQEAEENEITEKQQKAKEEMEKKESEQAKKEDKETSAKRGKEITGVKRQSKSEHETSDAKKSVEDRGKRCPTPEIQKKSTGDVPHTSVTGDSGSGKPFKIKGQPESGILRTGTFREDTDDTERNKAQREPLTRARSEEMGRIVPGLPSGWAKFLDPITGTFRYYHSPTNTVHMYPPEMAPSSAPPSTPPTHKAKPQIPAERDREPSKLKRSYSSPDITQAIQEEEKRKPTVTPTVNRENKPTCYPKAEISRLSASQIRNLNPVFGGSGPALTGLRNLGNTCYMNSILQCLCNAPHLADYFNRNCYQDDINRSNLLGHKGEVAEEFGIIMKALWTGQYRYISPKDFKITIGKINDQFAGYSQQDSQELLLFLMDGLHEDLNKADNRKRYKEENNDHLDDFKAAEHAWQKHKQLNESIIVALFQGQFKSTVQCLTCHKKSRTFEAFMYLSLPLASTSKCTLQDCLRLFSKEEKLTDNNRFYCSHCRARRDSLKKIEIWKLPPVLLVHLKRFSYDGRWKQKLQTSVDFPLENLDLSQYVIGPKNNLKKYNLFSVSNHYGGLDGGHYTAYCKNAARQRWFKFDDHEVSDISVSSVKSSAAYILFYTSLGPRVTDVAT
Method in brief: as §1

[9] = molecular target: USP9X (UniProt Q93008)
Method in brief: as §1

[10] = molecular target: UniProt O00487
Method in brief: as §1

Measured: log2 ratio of Biotin-Ahx-Ub-VS probe labelling

Chain of USP9X (Q93008 whole entry): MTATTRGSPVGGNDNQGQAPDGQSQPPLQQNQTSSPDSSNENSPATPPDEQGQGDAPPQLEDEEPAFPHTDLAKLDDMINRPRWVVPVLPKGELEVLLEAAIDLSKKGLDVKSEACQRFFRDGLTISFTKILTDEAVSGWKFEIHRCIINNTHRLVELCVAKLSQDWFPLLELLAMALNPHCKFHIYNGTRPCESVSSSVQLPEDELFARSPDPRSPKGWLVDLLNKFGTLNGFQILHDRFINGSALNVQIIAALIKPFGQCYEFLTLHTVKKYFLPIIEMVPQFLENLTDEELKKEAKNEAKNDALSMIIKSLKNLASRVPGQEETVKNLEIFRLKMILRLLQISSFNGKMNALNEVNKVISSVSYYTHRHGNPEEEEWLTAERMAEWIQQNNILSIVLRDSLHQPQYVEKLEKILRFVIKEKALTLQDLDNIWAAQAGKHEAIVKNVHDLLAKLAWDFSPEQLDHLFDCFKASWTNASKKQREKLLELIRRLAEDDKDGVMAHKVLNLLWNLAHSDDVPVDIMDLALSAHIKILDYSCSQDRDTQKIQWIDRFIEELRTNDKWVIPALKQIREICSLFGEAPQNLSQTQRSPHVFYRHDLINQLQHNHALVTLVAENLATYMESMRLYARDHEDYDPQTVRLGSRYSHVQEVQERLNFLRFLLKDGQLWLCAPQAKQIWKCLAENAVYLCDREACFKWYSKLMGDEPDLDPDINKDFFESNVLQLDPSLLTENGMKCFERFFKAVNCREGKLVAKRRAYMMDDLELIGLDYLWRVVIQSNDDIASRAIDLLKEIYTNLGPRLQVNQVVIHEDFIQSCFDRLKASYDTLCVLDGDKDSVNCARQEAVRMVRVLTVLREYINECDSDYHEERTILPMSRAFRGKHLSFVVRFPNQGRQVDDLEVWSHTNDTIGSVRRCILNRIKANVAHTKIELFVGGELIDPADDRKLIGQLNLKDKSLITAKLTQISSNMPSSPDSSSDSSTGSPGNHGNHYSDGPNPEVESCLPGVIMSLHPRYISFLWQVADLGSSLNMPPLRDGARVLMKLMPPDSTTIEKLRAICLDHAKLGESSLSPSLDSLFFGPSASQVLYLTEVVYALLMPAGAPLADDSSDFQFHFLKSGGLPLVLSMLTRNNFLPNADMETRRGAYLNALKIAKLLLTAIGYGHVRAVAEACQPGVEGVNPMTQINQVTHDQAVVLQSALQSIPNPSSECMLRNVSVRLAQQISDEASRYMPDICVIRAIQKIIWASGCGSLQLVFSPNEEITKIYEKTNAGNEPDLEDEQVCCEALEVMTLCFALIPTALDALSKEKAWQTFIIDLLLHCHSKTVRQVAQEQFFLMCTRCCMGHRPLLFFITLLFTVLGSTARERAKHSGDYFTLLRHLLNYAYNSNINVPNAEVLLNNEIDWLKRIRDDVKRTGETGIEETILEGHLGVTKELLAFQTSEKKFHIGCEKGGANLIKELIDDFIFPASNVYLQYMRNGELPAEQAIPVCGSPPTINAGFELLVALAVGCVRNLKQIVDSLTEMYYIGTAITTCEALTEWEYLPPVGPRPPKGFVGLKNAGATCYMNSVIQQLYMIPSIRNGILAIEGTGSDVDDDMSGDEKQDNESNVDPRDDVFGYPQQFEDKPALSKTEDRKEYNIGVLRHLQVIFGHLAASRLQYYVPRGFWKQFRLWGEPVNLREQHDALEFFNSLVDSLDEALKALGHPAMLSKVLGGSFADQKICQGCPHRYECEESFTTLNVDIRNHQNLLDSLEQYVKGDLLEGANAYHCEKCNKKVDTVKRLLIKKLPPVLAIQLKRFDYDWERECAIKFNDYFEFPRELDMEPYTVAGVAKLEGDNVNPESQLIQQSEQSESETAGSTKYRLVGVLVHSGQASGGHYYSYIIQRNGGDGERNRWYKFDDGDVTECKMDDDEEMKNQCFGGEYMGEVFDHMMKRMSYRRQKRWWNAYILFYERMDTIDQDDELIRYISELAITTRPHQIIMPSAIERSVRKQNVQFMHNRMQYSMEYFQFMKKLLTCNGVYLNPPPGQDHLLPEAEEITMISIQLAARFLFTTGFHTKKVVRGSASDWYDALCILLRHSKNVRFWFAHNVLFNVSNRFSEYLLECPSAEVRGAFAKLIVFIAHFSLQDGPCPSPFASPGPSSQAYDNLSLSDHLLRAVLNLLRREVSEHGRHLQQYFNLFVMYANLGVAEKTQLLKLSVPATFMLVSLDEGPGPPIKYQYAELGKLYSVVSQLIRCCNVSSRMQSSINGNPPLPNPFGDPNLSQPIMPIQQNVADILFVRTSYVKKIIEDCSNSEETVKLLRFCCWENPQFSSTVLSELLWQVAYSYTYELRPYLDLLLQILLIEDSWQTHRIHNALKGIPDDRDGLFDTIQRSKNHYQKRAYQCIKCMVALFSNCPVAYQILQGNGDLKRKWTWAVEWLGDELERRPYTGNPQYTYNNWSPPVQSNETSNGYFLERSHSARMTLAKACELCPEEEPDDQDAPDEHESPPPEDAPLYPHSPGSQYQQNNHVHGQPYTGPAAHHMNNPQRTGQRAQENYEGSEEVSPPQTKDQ
Chain of UniProt O00487 (O00487 whole entry): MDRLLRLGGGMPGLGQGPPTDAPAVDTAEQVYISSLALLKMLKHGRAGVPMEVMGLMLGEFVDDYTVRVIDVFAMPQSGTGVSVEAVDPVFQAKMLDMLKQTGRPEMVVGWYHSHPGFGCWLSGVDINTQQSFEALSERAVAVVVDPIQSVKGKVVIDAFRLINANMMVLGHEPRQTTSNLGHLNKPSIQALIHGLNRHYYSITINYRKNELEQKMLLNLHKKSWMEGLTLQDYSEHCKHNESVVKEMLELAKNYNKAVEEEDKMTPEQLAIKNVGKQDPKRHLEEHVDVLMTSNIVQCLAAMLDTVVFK
Chain of USP46 (P62068 whole entry): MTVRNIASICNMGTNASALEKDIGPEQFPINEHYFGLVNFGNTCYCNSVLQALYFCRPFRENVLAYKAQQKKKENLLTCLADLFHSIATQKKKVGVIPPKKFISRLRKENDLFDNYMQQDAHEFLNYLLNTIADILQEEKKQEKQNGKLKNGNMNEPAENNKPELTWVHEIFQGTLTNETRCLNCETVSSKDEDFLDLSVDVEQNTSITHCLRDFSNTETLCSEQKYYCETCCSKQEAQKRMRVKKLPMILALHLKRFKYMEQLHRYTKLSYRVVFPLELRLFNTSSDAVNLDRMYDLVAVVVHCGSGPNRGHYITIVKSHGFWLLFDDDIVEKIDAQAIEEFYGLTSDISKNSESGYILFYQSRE
Chain of USP7 (Q93009 whole entry, looked up): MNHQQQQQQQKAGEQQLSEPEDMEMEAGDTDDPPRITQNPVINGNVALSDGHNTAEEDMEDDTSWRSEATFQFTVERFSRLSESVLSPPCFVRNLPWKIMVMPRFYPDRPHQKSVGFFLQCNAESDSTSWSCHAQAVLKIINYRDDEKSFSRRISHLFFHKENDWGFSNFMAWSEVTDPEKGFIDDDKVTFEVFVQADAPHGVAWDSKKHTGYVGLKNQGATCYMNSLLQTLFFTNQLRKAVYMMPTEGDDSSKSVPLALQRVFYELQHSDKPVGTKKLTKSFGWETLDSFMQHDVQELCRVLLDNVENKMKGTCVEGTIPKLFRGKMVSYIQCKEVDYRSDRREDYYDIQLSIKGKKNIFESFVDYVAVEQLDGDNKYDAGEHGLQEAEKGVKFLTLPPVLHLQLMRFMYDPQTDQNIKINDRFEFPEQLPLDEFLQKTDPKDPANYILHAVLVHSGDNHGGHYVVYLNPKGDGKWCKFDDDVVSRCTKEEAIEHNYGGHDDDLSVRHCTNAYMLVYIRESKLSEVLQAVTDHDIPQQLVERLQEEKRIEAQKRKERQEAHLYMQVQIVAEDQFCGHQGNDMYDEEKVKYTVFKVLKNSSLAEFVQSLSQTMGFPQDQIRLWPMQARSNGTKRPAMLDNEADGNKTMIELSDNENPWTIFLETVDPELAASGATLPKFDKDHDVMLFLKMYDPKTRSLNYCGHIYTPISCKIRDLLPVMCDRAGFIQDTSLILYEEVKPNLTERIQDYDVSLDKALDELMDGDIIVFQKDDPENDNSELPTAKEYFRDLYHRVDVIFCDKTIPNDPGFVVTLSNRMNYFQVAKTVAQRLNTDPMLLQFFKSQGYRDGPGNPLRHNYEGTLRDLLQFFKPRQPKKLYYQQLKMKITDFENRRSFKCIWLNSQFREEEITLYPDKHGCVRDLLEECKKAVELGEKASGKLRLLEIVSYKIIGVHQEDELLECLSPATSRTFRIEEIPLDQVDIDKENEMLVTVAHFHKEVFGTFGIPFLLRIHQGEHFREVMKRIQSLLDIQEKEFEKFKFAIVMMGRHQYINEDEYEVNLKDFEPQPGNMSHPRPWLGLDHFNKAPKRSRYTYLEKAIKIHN

Cc1ccc(CN(CCO)C(=O)CCl)cc1
inactive: [1] -0.148 | [2] -0.105 | [3] -0.828 | [4] -0.292 | [5] -0.134 | [6] 0.222 | [7] -0.788 | [8] -0.664 | [9] -0.526 | [10] -0.0465
